Data published in PubChem BioAssay (NCATS).
Records with an inconclusive call do not appear. Active and inactive are the calls of the source. Unless noted, calls follow the shape of the full dose curve. Residues, ends and D or L forms follow the SMILES beside them. *: point of attachment. Cbz = O=C(OCc1ccccc1)*

Key:
[1] = biological target: Cytochrome P450 2C9 (Homo sapiens) (UniProt P11712); experiment: qHTS for inhibitors of CYP2C9 against the NCATS DSHEA and TCM libraries (AID 1919973; active = well fitted curve in the direction sought with a large enough effect; an effect the other way counts as inactive or inconclusive; also: potency is read from the fitted curve at half-maximal effect)
How it was run: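 Each CYP isoform and its pro-luciferin substrate, at isoform-specific final concentrations, were preincubated 15 min at RT with substances. NADPH regeneration solution (1x) started a 30-45 min reaction, and P450-Glo luminescence was read.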

[2] = biological target: Nuclear receptor subfamily 1 group I member 2 (Homo sapiens) (UniProt O75469); experiment: Dual reporter qHTS for agonist of Pregnane X Receptor (hPXR) against the NCATS DSHEA and TCM libraries: Luminescence readout (AID 1920059; active = well fitted curve in the direction sought with a large enough effect; an effect the other way counts as inactive or inconclusive; also: 0% is about no effect)
How it was run: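 hPXR-Luc HepG2 cells, 2000/well in 5% charcoal-stripped FBS medium, attached 5 h, then exposed 24 h at 37C to compounds. Viability by CellTiter-Fluor, then luciferase luminescence with ONE-Glo.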

[3] = qHTS drug screen for cell cycle checkpoint inhibitors in PARPi-resistant BRCA-mutant ovarian cancer cell lines. (AID 1963452); conditions: PEO1/OlaR viability, CellTiter-Glo luminescence, 96 h; for Z-AUC: stronger effect = lower value; also: potency is read from the fitted curve at half-maximal effect
How it was run: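 PEO1, PEO4 and PEO1/OlaR ovarian cancer cells, 600 per well, exposed 96 h at 37C to a dilution series. Viability read by CellTiter-Glo luminescence, normalized to DMSO and empty wells; activity summarized as Z-AUC.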

[4] = measured here: PEO1 parental Z-AUC

Cytochrome P450 2C9 (Homo sapiens), sequence (P11712 whole entry, looked up, canonical isoform): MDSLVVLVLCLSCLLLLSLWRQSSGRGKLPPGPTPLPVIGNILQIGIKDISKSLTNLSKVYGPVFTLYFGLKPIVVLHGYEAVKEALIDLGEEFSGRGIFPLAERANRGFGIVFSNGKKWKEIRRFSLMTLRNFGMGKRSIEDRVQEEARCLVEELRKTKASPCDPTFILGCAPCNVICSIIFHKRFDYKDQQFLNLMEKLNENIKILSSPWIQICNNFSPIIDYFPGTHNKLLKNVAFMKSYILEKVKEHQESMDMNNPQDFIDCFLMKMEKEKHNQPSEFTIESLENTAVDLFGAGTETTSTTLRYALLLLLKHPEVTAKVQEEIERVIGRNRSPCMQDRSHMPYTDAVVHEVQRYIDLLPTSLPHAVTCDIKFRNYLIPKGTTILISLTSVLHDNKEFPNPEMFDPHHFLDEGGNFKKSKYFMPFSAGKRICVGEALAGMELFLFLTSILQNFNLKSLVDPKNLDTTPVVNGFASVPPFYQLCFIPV
Nuclear receptor subfamily 1 group I member 2 (Homo sapiens), sequence (O75469 whole entry, looked up): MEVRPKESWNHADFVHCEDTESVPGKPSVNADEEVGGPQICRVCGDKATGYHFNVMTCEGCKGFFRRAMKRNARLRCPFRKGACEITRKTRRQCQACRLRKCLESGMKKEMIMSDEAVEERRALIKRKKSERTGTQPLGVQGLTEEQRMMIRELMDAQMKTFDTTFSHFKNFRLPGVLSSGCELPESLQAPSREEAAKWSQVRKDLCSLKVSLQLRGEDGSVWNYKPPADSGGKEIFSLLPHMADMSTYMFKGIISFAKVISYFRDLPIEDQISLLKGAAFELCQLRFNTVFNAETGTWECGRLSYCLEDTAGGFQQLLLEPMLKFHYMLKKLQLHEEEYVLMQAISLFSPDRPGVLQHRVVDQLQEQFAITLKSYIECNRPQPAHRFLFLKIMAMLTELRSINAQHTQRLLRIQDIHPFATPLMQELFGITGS

Q: With O=C1c2c(O)cccc2[C@@H]([C@@H]2O[C@H](CO)[C@@H](O)[C@H](O)[C@H]2O)c2cc(CO)cc(O)c21 as the compound, how does the Potency [1] read?
A: Its Potency is 11200 nM (active).

Q: What about the outcome [2] of the same compound?
A: The outcome was “inactive”.

Q: For C=C(C)[C@@H]1CC[C@]2(C(=O)O)CC[C@]3(C)[C@H](CC[C@@H]4[C@@]5(C)CC[C@H](O)C(C)(C)[C@@H]5CC[C@]43C)[C@@H]12, which Potency [1] is on record?
A: The Potency was “inactive”.

Q: With COc1ccc(C(C)=O)c(O)c1 as the compound, how does the outcome [2] read?
A: Its outcome is “inactive”.

Q: Which Z-AUC [3] does the source give for O=c1ccn([C@@H]2O[C@H](CO)[C@H](O)[C@@H]2F)c(=O)[nH]1 here?
A: The Z-AUC was 0.179 (inactive).

Q: What about the Z-AUC [3, 4] of the same compound?
A: The Z-AUC was 0.56.

Q: What about the Z-AUC ([3]; measured here: PEO4 Z-AUC) of the same compound?
A: Its Z-AUC is 0.262.

Q: Which Z-AUC [3] does the source give for N#Cc1c(C2CCNCC2)cc(-c2c(O)cccc2OCC2CC2)nc1N here?
A: Its Z-AUC is 0.339 (inactive).

Q: And the Z-AUC [3, 4]?
A: Its Z-AUC is 0.598.

Q: What about the Z-AUC ([3]; measured here: PEO4 Z-AUC) of the same compound?
A: The Z-AUC was 0.733.

Q: What does the source list for CCCc1nc(C(C)(C)O)c(C(=O)O)n1Cc1ccc(-c2ccccc2-c2nn[nH]n2)cc1?
A: Z-AUC [3]: 0.227 (inactive); Z-AUC [3, 4]: 0.788; Z-AUC ([3]; measured here: PEO4 Z-AUC): 1.03

Q: Which results are given for O=C1NC(O)CCN1[C@@H]1O[C@H](CO)[C@H](O)[C@H]1O (stereo partly drawn)?
A: Z-AUC [3]: -0.827 (inactive); Z-AUC [3, 4]: -1.1; Z-AUC ([3]; measured here: PEO4 Z-AUC): -1.36

Q: Which Z-AUC [3] does the source give for C[C@H]1COc2c(N3CCN(C)CC3)c(F)cc3c(=O)c(C(=O)O)cn1c23 here?
A: Its Z-AUC is -0.648 (inactive).

Q: And the Z-AUC [3, 4]?
A: Its Z-AUC is -0.279.

Q: And the Z-AUC ([3]; measured here: PEO4 Z-AUC)?
A: Its Z-AUC is -0.579.

Q: What does the source list for FC(F)(F)c1ccc(Nc2nc3ccc(Oc4ccnc(-c5ncc(C(F)(F)F)[nH]5)c4)cc3[nH]2)cc1?
A: Z-AUC [3]: -0.52 (inactive); Z-AUC [3, 4]: -0.706; Z-AUC ([3]; measured here: PEO4 Z-AUC): -1.16

Q: Which Potency [3] does the source give for COc1cc([C@@H]2c3cc4c(cc3[C@H](O)[C@H]3COC(=O)[C@@H]23)OCO4)cc(OC)c1OC here?
A: The Potency was 1230 nM (active).

Q: What about the Z-AUC [3, 4] of the same compound?
A: The Z-AUC was -1.51.

Q: And the Z-AUC ([3]; measured here: PEO4 Z-AUC)?
A: Its Z-AUC is -1.58.

Q: Which Z-AUC [3] does the source give for CC(C)C[C@@H](C=O)NC(=O)[C@H](CC(C)C)NC(=O)[C@H](CC(C)C)NC(=O)OCc1ccccc1 (Cbz-Leu-Leu-Leu-aldehyde) here?
A: Its Z-AUC is -0.0586 (inactive).

Q: What about the Z-AUC [3, 4] of the same compound?
A: The Z-AUC was -0.937.

Q: And the Z-AUC ([3]; measured here: PEO4 Z-AUC)?
A: The Z-AUC was -0.457.

Q: Which Z-AUC [3] does the source give for CC(=O)O[C@H]1C[C@@H]2CC[C@H]3[C@H]4C[C@H]([N+]5(C)CCCCC5)[C@@H](OC(C)=O)[C@@]4(C)CC[C@@H]3[C@@]2(C)C[C@H]1[N+]1(C)CCCCC1 here?
A: Its Z-AUC is 0.98 (inactive).

Q: What about the Z-AUC [3, 4] of the same compound?
A: Its Z-AUC is 1.06.

Q: And the Z-AUC ([3]; measured here: PEO4 Z-AUC)?
A: Its Z-AUC is 1.25.

Q: For Cc1cc(Nc2ncc3c(n2)N(C)C(=O)N(c2cc(NC(=O)c4cccc(C(F)(F)F)c4)ccc2C)C3)n(C)n1, which Z-AUC [3] is on record?
A: The Z-AUC was -1.62 (inactive).

Q: And the Z-AUC [3, 4]?
A: The Z-AUC was -1.69.

Q: What about the Z-AUC ([3]; measured here: PEO4 Z-AUC) of the same compound?
A: The Z-AUC was -1.33.

Q: Which results are given for CCC(C(=O)O)C1CCC(C)C(C(C)C(O)C(C)C(=O)C(CC)C2OC3(C=CC(O)[C@@]4(CC[C@](C)(C5CC[C@@](O)(CC)C(C)O5)O4)O3)C(C)CC2C)O1 (stereo partly drawn)?
A: Potency [3]: 1380 nM (active); Z-AUC [3, 4]: -1.77; Z-AUC ([3]; measured here: PEO4 Z-AUC): -1.98

Q: With CCN(CC)CCCCNc1ncc2c(n1)N(C)C(=O)N(c1c(Cl)c(OC)cc(OC)c1Cl)C2 as the compound, how does the Z-AUC [3] read?
A: The Z-AUC was 0.806 (inactive).

Q: And the Z-AUC [3, 4]?
A: The Z-AUC was 1.27.

Q: And the Z-AUC ([3]; measured here: PEO4 Z-AUC)?
A: The Z-AUC was 0.972.

Q: With CS(=O)(=O)N1CCc2c(-c3cnc(N)nc3)nc(N3CCOCC3)nc21 as the compound, how does the Z-AUC [3] read?
A: The Z-AUC was -0.521 (inactive).

Q: What about the Z-AUC [3, 4] of the same compound?
A: Its Z-AUC is -0.562.

Q: And the Z-AUC ([3]; measured here: PEO4 Z-AUC)?
A: Its Z-AUC is 0.0155.

Q: What does the source list for C#Cc1cccc(Nc2ncnc3cc(OCCOC)c(OCCO)cc23)c1?
A: Z-AUC [3]: 0.364 (inactive); Z-AUC [3, 4]: 0.383; Z-AUC ([3]; measured here: PEO4 Z-AUC): 0.173

Q: Which Z-AUC [3] does the source give for COc1cc(C(=O)NC2CCN(C)CC2)ccc1Nc1ncc2c(n1)N(C1CCCC1)CCC(=O)N2C(C)C here?
A: The Z-AUC was -0.77 (inactive).

Q: And the Z-AUC [3, 4]?
A: Its Z-AUC is 0.079.

Q: What about the Z-AUC ([3]; measured here: PEO4 Z-AUC) of the same compound?
A: The Z-AUC was -0.318.

Q: Which Z-AUC [3] does the source give for O=C(CN1C(=O)C2(CCCC2)NC[C@H]1c1cc(F)cc(F)c1)Nc1ccc2c(c1)C[C@@]1(C2)C(=O)Nc2ncccc21 here?
A: Its Z-AUC is 0.0664 (inactive).

Q: What about the Z-AUC [3, 4] of the same compound?
A: The Z-AUC was -0.0432.

Q: And the Z-AUC ([3]; measured here: PEO4 Z-AUC)?
A: Its Z-AUC is 0.449.

Q: Which results are given for C[C@H](CCC(=O)O)[C@H]1CCC2C3C[C@H](O)[C@@H]4C[C@H](O)CC[C@]4(C)C3CC[C@@]21C (stereo partly drawn)?
A: Z-AUC [3]: 0.00585 (inactive); Z-AUC [3, 4]: 0.454; Z-AUC ([3]; measured here: PEO4 Z-AUC): 0.29

Q: Which results are given for CC(=O)OC[C@@H]1O[C@@H](n2ccc(=O)[nH]c2=O)[C@H](OC(C)=O)[C@H]1OC(C)=O?
A: Z-AUC [3]: 0.415 (inactive); Z-AUC [3, 4]: 0.423; Z-AUC ([3]; measured here: PEO4 Z-AUC): 0.195

Q: With COc1cc(O)c2c(c1)C1OC1C[C@H](O)[C@H](O)C(=O)C=CC[C@H](C)OC2=O (stereo partly drawn) as the compound, how does the Z-AUC [3] read?
A: The Z-AUC was 0.145 (inactive).

Q: What about the Z-AUC [3, 4] of the same compound?
A: The Z-AUC was -0.101.

Q: And the Z-AUC ([3]; measured here: PEO4 Z-AUC)?
A: Its Z-AUC is -0.574.

Q: With Cc1cnc(Nc2ccc(N3CCN(C)CC3)cc2)nc1Nc1cccc(S(=O)(=O)NC(C)(C)C)c1 as the compound, how does the Z-AUC [3] read?
A: The Z-AUC was -0.289 (inactive).

Q: And the Z-AUC [3, 4]?
A: Its Z-AUC is -0.236.

Q: And the Z-AUC ([3]; measured here: PEO4 Z-AUC)?
A: Its Z-AUC is -0.304.

Q: Which results are given for NC(=O)Nc1sc(-c2ccc(F)cc2)cc1C(N)=O?
A: Z-AUC [3]: -1.29 (inactive); Z-AUC [3, 4]: -1.13; Z-AUC ([3]; measured here: PEO4 Z-AUC): -1.05

Q: With Nc1ccn(C[C@@H](CO)OCP(=O)(O)O)c(=O)n1 as the compound, how does the Z-AUC [3] read?
A: The Z-AUC was -1.33 (inactive).

Q: And the Z-AUC [3, 4]?
A: Its Z-AUC is -0.089.

Q: And the Z-AUC ([3]; measured here: PEO4 Z-AUC)?
A: The Z-AUC was -0.602.

Q: For CCOC(=O)C=C[C@H](C[C@@H]1CCNC1=O)NC(=O)[C@@H](CC(=O)[C@@H](NC(=O)c1cc(C)on1)C(C)C)Cc1ccc(F)cc1, which Z-AUC [3] is on record?
A: Its Z-AUC is -0.315 (inactive).

Q: And the Z-AUC [3, 4]?
A: The Z-AUC was -0.169.

Q: And the Z-AUC ([3]; measured here: PEO4 Z-AUC)?
A: The Z-AUC was 0.164.
